Data on 30 molecules can be found in PubChem BioAssay (NCATS).

Each structure is given as a SMILES string. Results filed as inconclusive are left out. Values without a mark were called inactive. The source made the active and inactive calls. Unless noted, calls follow the shape of the full dose curve.

Experiment [1] in a line: qHTS for Inhibitors of the Functional Ribonucleoprotein Complex (vRNP) of Lassa (LASV) Arenavirus: LASV Primary Screen - GLuc reporter signal (AID 1347082; calls by dose curve; tested in HEK293 reporter line; also: nearly all actives have a fitted effect of over 60% in size).
A short description of experiment [2]: qHTS for Inhibitors of the Functional Ribonucleoprotein Complex (vRNP) of Lassa (LASV) Arenavirus: Viability assay - alamar blue signal for LASV Primary Screen (AID 1347083; calls by dose curve; tested in HEK293 reporter line; also: nearly all actives have a fitted effect of over 80% in size). For orientation: In qHTS, concentration-response curves come from the screen itself.
Experiment [3] can be described thus: qHTS for Inhibitors of the Functional Ribonucleoprotein Complex (vRNP) of Lymphocytic Choriomeningitis Arenaviruses (LCMV): Viability assay - alamar blue signal for LCMV Primary Screen (AID 1347085; calls by dose curve; tested in HEK293 reporter line; also: nearly all actives have a fitted effect of over 80% in size).
The target of experiment [4] is Nucleoprotein (Lymphocytic choriomeningitis virus (strain Armstrong)) (UniProt P09992). The experiment can be described thus: qHTS for Inhibitors of the Functional Ribonucleoprotein Complex (vRNP) of Lymphocytic Choriomeningitis Arenaviruses (LCMV): LCMV Primary Screen - GLuc reporter signal (AID 1347086). Also: nearly all actives have a fitted effect of over 70% in size.
Chain of Nucleoprotein (Lymphocytic choriomeningitis virus (strain Armstrong)) (P09992 whole entry, looked up): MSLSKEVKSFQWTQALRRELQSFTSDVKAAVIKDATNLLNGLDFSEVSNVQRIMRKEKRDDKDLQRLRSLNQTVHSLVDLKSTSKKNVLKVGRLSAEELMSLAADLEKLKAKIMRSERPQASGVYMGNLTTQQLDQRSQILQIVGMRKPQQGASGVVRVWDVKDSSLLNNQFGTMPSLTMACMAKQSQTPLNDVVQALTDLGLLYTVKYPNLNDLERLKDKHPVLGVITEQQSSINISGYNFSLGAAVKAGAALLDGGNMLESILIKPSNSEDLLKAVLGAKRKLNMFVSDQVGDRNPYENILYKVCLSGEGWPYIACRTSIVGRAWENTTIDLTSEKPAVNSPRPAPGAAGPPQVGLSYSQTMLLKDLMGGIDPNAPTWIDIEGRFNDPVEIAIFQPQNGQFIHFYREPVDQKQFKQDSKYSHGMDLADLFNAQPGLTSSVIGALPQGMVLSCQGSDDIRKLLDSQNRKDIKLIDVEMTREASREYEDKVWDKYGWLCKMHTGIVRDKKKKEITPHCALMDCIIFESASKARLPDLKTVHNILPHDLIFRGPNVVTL
Potency is read from the fitted curve at half-maximal effect.

As for `C=C1CC23C[C@H]4[C@@H]5[C@@]6(C)C[C@H](OC(=O)c7ccccc7)[C@@H](OC(C)=O)[C@]57[C@@H]2[C@@H](OC(C)=O)[C@H]1[C@@H](O)[C@H]3[C@H]7N4C6`, the Potency entry in experiment [1], in experiment [2], in experiment [3] and in experiment [4] was “inactive” in each case.

Regarding `O=C1c2c(O)cc(O)cc2O[C@H](c2ccc(O)c(O)c2)[C@@H]1O`, the Potency result in experiment [1], in experiment [2], in experiment [3] and in experiment [4] was “inactive” in each case.

For `CN1c2c(nc(N)[nH]c2=O)NCC1CNc1ccc(C(=O)NC(CCC(=O)O)C(=O)O)cc1` (stereo not given), the Potency entry in experiment [1], in experiment [2], in experiment [3] and in experiment [4] was “inactive” in each case.

As for `CC12CCC(=O)C=C1CCC1C2CCC2(C)C(C(=O)CO)CC(O)C12` (stereo not given), the Potency result in experiment [1], in experiment [2], in experiment [3] and in experiment [4] was “inactive” each time.

In the case of `O=CN(O)CCCP(=O)(O)O`, the Potency entry in experiment [1], in experiment [2], in experiment [3] and in experiment [4] was “inactive” throughout.

Take `COc1c2ccoc2nc2c(OC)c(O[C@@H]3O[C@H](C)[C@@H](O)[C@@H](O)[C@H]3O)ccc12`: the Potency result in experiment [1], in experiment [2], in experiment [3] and in experiment [4] was “inactive” each time.

Consider `C[C@@H]1C[C@@H]2OC(=O)[C@]3(C)[C@H]2[C@@H](OC3(C)O)[C@]2(C)C(=O)C=C[C@H]12` (stereo not given in full), for which the Potency entry in experiment [1], in experiment [2], in experiment [3] and in experiment [4] was “inactive” in each case.

Consider `OC/C=C/c1ccccc1`, for which the Potency entry in experiment [1], in experiment [2], in experiment [3] and in experiment [4] was “inactive” each time.

Turning to `O=c1ccc2cc3ccoc3c(O)c2o1`, the Potency entry in experiment [1], in experiment [2], in experiment [3] and in experiment [4] was “inactive” throughout.

Take `C=C1CCC(OC(C)=O)C2(C)CCC3C(C)C(=O)OC3C12O` (stereo not given): the Potency result in experiment [1], in experiment [2], in experiment [3] and in experiment [4] was “inactive” throughout.

Take `CCCC(=O)OCCC(C)CCC=C(C)C` (stereo not given): the Potency entry in experiment [1], in experiment [2], in experiment [3] and in experiment [4] was “inactive” throughout.

Regarding `CC1(C)Oc2ccc3ccc(=O)oc3c2C[C@H]1O[C@@H]1O[C@H](CO)[C@@H](O)[C@H](O)[C@H]1O`, the Potency result in experiment [1], in experiment [2], in experiment [3] and in experiment [4] was “inactive” throughout.

For the molecule `CC1CC[C@@]2(OC1)O[C@H]1CC3[C@@H]4C[C@@H](O)[C@@]5(O)C[C@@H](O)[C@H](O)C[C@]5(C)[C@H]4CC[C@]3(C)[C@H]1[C@@H]2C` (stereo not given in full), the Potency entry in experiment [1], in experiment [2], in experiment [3] and in experiment [4] was “inactive” each time.

For `Cc1c(O)cccc1C(=O)N[C@@H](CSc1ccccc1)[C@H](O)CN1C[C@H]2CCCC[C@@H]2C[C@@H]1C(=O)NC(C)(C)C`, the Potency result in experiment [1], in experiment [2], in experiment [3] and in experiment [4] was “inactive” throughout.

Consider `O=C1c2ccccc2-n2c1nc1ccccc1c2=O`, for which the Potency result in experiment [1], in experiment [2] and in experiment [3] was “inactive” throughout. The Potency in experiment [4] was 447 nM (active).

Turning to `CCc1cnn2c(NCc3ccc[n+]([O-])c3)cc(N3CCCC[C@@H]3CCO)nc12`, the Potency in experiment [1] is 109 nM (active); in experiment [2] it was 38.5 nM (active); in experiment [3] it was 38.5 nM (active); in experiment [4], 48.5 nM (active).

`c1ccc(CN(Cc2ccccc2)Cc2ccccc2)cc1`: the Potency result in experiment [1], in experiment [2], in experiment [3] and in experiment [4] was “inactive” in each case.

Turning to `Cc1c(O)ccoc1=O`, the Potency result in experiment [1], in experiment [2], in experiment [3] and in experiment [4] was “inactive” in each case.

Take `CC1(C)C2CC[C@]3(C)C(CC=C4[C@@H]5C[C@@](C)(CO)[C@@H](O)C[C@]56C[C@@H](OC6=O)[C@]43C)[C@@]2(C)CC[C@@H]1O` (stereo not given in full): the Potency result in experiment [1], in experiment [2], in experiment [3] and in experiment [4] was “inactive” throughout.

As for `COc1ccc(C(=O)OC2CC3CCC(C2)[N+]3(C)[O-])cc1OC` (stereo not given), the Potency result in experiment [1], in experiment [2], in experiment [3] and in experiment [4] was “inactive” each time.

Consider `CC(C)CC(=O)[C@@H](O)Cc1ccc(O)cc1`, for which the Potency result in experiment [1], in experiment [2], in experiment [3] and in experiment [4] was “inactive” each time.

Turning to `C[C@@H]1CCCCCCCCCCC1=O`, the Potency result in experiment [1], in experiment [2], in experiment [3] and in experiment [4] was “inactive” throughout.

Turning to `CN1CCC[C@H]1CCO[C@](C)(c1ccccc1)c1ccc(Cl)cc1`, the Potency entry in experiment [1], in experiment [2], in experiment [3] and in experiment [4] was “inactive” in each case.

With `OC(CC(O)c1ccccc1)c1ccccc1` (stereo not given), the Potency result in experiment [1], in experiment [2], in experiment [3] and in experiment [4] was “inactive” throughout.

Turning to `C[C@@H]1CCN(C(=O)CC#N)C[C@H]1N(C)c1ncnc2[nH]ccc12`, the Potency entry in experiment [1], in experiment [2], in experiment [3] and in experiment [4] was “inactive” each time.

Regarding `CC(C)(O)[C@@H]1Cc2c(ccc3ccc(=O)oc23)O1`, the Potency entry in experiment [1], in experiment [2], in experiment [3] and in experiment [4] was “inactive” throughout.

With `C=O`, the Potency entry in experiment [1], in experiment [2], in experiment [3] and in experiment [4] was “inactive” each time.

`CO[C@H]1C=CCCC=CC(=O)O[C@H]([C@H](C)C(=O)CCCC2CC(=O)NC(=O)C2)C(C)=C[C@@H](C)[C@@H]1O`: the Potency result in experiment [1], in experiment [2], in experiment [3] and in experiment [4] was “inactive” throughout.

Consider `C[C@]1(CC/C(=C/CO)CO)[C@H](CO)CC[C@@]23COC(=O)C2=CCC[C@@H]31`, for which the Potency result in experiment [1], in experiment [2], in experiment [3] and in experiment [4] was “inactive” each time.

Regarding `CCCCCCCCCCOS(=O)(=O)O`, the Potency result in experiment [1], in experiment [2], in experiment [3] and in experiment [4] was “inactive” in each case.
